From PubChem
IDE cell inh = inhibits human insulin-degrading enzyme in HEK cells; P14735; FAbetaB cleavage, fluorescence polarization; inhibition, % at 5.59 µM; hit rate 0.41% among 320,000; AID 434962;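 active = percent inhibition above the average of all tested compounds plus 3 SD, set per screening campaign, cut at about 16% in these data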;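 note: IDE supplied by intact live HEK cells; FP after avidin binding of uncleaved biotin substrate so inhibition keeps polarization high; 0% = DMSO wells and 100% = 60 µM reference IDE inhibitor Ii1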
IDE cell activ = IDE (human) activation, cell-based | P14735 | HEK cells, FAbeta-B cleavage, fluorescence polarization; 0% vehicle, 100% cell-free pure enzyme wells | activation, % at 5.96 µM | hit rate 0.073% among 340,000 | AID 493087;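 active = activation above the mean of all tested compounds plus 3 SD, set per screening campaign, cut at about 17% in these data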
NOD2 RIPK2 PPI = inhibitors of human NOD2-RIPK2 interaction. O43353. CHO BLA complementation NOD2-RIPK2, CCF4 ratio. inhibition, % at 4.98 µM. hit rate 0.38% among 360,000. AID 624267; in the data active = inhibition above about 21%;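 note: 0% = vehicle only and 100% = reference blocker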
Target sequence (O43353 whole entry, looked up): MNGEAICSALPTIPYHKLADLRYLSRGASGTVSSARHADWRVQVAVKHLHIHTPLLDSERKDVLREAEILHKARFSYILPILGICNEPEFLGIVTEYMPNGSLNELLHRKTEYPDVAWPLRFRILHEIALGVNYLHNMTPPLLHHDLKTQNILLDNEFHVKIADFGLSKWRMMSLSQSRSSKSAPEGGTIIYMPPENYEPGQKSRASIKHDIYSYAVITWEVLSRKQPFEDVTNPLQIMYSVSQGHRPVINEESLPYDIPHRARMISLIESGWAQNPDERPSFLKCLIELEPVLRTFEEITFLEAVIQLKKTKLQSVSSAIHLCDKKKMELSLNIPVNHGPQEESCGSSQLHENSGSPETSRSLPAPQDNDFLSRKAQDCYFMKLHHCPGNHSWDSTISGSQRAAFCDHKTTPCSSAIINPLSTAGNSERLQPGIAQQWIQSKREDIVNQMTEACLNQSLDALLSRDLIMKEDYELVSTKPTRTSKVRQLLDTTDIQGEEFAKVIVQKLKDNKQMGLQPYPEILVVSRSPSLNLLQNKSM
TLR4 MyD88 comp = TLR4-MyD88 interaction inhibition in cells; O00206+Q99836; hit rate 0.18% among 200,000; inhibition, % at 8.4 µM; HeLa CL3-4 TLR4/MyD88 BLA complementation, FRET ratio; in the data active = inhibition above about 25%;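 note: 0% = vehicle and 100% = reference inhibitor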
TLR9-MyD88 inh = inhibitors of human TLR9-MyD88 binding; Q9NR96+Q99836; CHO BLA complementation TLR9-MyD88, CCF4 FRET ratio; inhibition, % at 4.98 µM; hit rate 0.21% among 340,000; AID 504734;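 active = inhibition above the mean over all tested compounds plus 3 SD, cut at about 21% in these data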;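 note: 0% = DMSO only wells and 100% = clavulanate BLA inhibitor control wells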
IDE cell inh cf = cellular human IDE inhibition, confirmation; AID 435028; hit rate 51% among 1,200; HEK cells, FAbetaB cleavage, fluorescence polarization; shares compounds with IDE cell inh; inhibition, % at 5.59 µM;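 active = mean inhibition across triplicate wells above the cutoff set by the earlier primary insulin-degrading enzyme screen, cut at about 16% in these data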;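 note: 0% = DMSO wells and 100% = 60 µM reference IDE inhibitor Ii1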
HEK293 tox = kills HEK cells in IDE inhibitor counter-screen; shares compounds with IDE cell inh; HEK293 cytotoxicity, ATP luminescence; inhibition, % at 5.59 µM; hit rate 28% among 1,200; AID 449730; in the data active = inhibition above about 22%;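 note: 0% = vehicle wells and 100% = reference cytotoxic drug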
IDE FP artifact = fluorescence interference counter-screen for IDE inhibitors; shares compounds with IDE cell inh; FP counterscreen for fluorescent artifacts, IDE probe project; IC50, µM; 30 tested, under 10 active; AID 588718; call rule not given here
An asterisk follows results filed as active. Compounds with a hit are over-represented: about 0.86% of the library has one in this group of screens.

Screening O=[N+]([O-])c1ccc(/C=C/C2=NN(c3ccccc3)C(c3ccco3)C2)o1 (stereo not drawn) returned IDE cell activ -19.4, NOD2 RIPK2 PPI 1.3, TLR4 MyD88 comp 4.2 and TLR9-MyD88 inh 0.2.
`CN(C)c1ccc(/C=C(\C#N)C(=O)NCc2ccco2)cc1` gave IDE cell inh 21.9*, TLR4 MyD88 comp 2.1, IDE cell inh cf 13.8 and HEK293 tox 17.8.
Screening CC(=O)Nc1cccc(Nc2cnccn2)c1 returned NOD2 RIPK2 PPI -3.6.
Cc1snc2sc(C(=O)c3ccc(Br)cc3)c(N)c12 was read as IDE cell inh 3.5, IDE cell activ 1.6, NOD2 RIPK2 PPI 5.2, TLR4 MyD88 comp 19.2 and TLR9-MyD88 inh 0.6.
`S=C(Nc1ccccc1)Nc1nc2ccccc2n1CCOc1ccccc1` gave IDE cell inh 28.5*, IDE cell activ -22.4, NOD2 RIPK2 PPI -4.0, TLR4 MyD88 comp -5.6, TLR9-MyD88 inh -0.6, IDE cell inh cf 18.1* and HEK293 tox 7.1.
`O=C(NCCCN1CCOCC1)C(=O)N/N=C/c1ccccc1` gave IDE cell inh 3.4, IDE cell activ 5.2, NOD2 RIPK2 PPI 3.1, TLR4 MyD88 comp 11.4 and TLR9-MyD88 inh 0.8.
For CCOc1ccc(C2C=C(c3ccccc3)Nc3nnnn32)cc1 (stereo not drawn) the results were IDE cell inh -8.4, IDE cell activ -7.5, NOD2 RIPK2 PPI 1.2, TLR4 MyD88 comp 4.4 and TLR9-MyD88 inh 18.6.
For CC(C)OC(=O)c1c(NS(=O)(=O)c2ccccc2)sc2c1CCCC2 the results were IDE cell inh 10.6, IDE cell activ 2.2, NOD2 RIPK2 PPI -15.0, TLR4 MyD88 comp -3.3 and TLR9-MyD88 inh 3.6.
CCOC(=O)C1CCCN(C2=NC(=O)/C(=C/c3ccc(N(C)C)cc3)S2)C1 (stereo not drawn) was read as IDE cell inh 51.8*, IDE cell activ -34.2, NOD2 RIPK2 PPI 16.8, TLR9-MyD88 inh 4.8, IDE cell inh cf 42.7* and HEK293 tox 6.9.
Screening Cc1csc2c(N3CCN(C(=O)Nc4ccc(Cl)c(Cl)c4)CC3)ncnc12 returned IDE cell inh 21.2*, IDE cell activ -20.6, NOD2 RIPK2 PPI -3.4, TLR9-MyD88 inh 2.0, IDE cell inh cf 8.9 and HEK293 tox 9.4.
`CN(C(=S)NC(=O)c1ccccc1Br)C1CCCCC1` gave IDE cell inh 2.8, IDE cell activ 1.6, NOD2 RIPK2 PPI -20.3, TLR4 MyD88 comp 6.7 and TLR9-MyD88 inh 8.8.
Screening Nc1c2c(nc3ccn(-c4ccccc4)c(=O)c13)CCCCC2 returned IDE cell inh 18.0*, IDE cell activ -7.9, NOD2 RIPK2 PPI -2.7, TLR4 MyD88 comp 6.4, TLR9-MyD88 inh 9.2, IDE cell inh cf 18.8* and HEK293 tox 14.8.
Screening CCNC(=S)N1CCN(c2nc(-c3ccc(F)cc3)cs2)CC1 returned IDE cell inh 19.2*, IDE cell activ -16.5, NOD2 RIPK2 PPI -7.4, TLR9-MyD88 inh -2.9, IDE cell inh cf 6.1 and HEK293 tox 15.4.
`CCCCNc1ccc(C(=O)OCCN(C)C)cc1` gave IDE cell inh 4.3, IDE cell activ 4.9, NOD2 RIPK2 PPI -15.8, TLR4 MyD88 comp -13.5 and TLR9-MyD88 inh 11.1.
O=C(CSc1nnc(-c2cccc(Cl)c2)n1Cc1ccco1)Nc1ccc2c(c1)OCCO2 was read as IDE FP artifact >54.7.
O=C(NCc1cccc(C(F)(F)F)c1)C1CC2Cn3c(nc4ccccc43)C2N1Cc1ccccc1 (stereo not drawn) was read as IDE cell inh -3.1, IDE cell activ 2.0, NOD2 RIPK2 PPI -1.5 and TLR9-MyD88 inh 2.8.
`COc1ccc2[nH]c3c(=O)n(/N=C/[C@H]4C(C)C=C(C)CC4C)c(=O)[nH]c3c2c1` (stereo partly drawn) gave IDE cell inh 4.2, IDE cell activ 3.2, NOD2 RIPK2 PPI 0.6, TLR4 MyD88 comp -38.0 and TLR9-MyD88 inh 1.1.
Screening COCCCNC(=O)CNC(=O)c1nn(-c2ccc(OC)cc2OC)c(=O)c2ccccc12 returned IDE cell inh 2.6, IDE cell activ 2.5, NOD2 RIPK2 PPI -0.9 and TLR9-MyD88 inh 6.5.
For N#Cc1ccc(C(=O)Nc2ccc3ccccc3c2)cc1 the results were IDE cell inh 10.0, IDE cell activ -3.7, NOD2 RIPK2 PPI 1.8 and TLR9-MyD88 inh 0.6.
Screening O=C(CSc1ccsc1[N+](=O)[O-])N1CCN(c2ccc(Cl)cc2)CC1 returned IDE cell inh 24.6*, IDE cell activ -11.6, NOD2 RIPK2 PPI -12.9, TLR4 MyD88 comp 2.6, TLR9-MyD88 inh -2.8, IDE cell inh cf 4.8 and HEK293 tox 16.0.
CC[n+]1c(C)sc2c3ccsc3ccc21 was read as IDE cell inh 42.0*, IDE cell activ -21.2, NOD2 RIPK2 PPI -13.2, TLR4 MyD88 comp 14.8, TLR9-MyD88 inh -12.8, IDE cell inh cf 9.6 and HEK293 tox 2.2.
For CN(C)S(=O)(=O)c1cccc(NC(=O)CCc2nc3sc4c(c3c(=O)[nH]2)CCCC4)c1 the results were IDE cell inh 22.3*, IDE cell activ -16.6, NOD2 RIPK2 PPI -15.6, TLR9-MyD88 inh -10.3, IDE cell inh cf 14.3 and HEK293 tox 24.5*.
Screening Cc1nc(N/C(N)=N/S(=O)(=O)c2ccc([N+](=O)[O-])cc2)nc2ccccc12 returned IDE cell inh 22.3*, IDE cell activ -3.1, NOD2 RIPK2 PPI -3.5, TLR4 MyD88 comp 6.3, TLR9-MyD88 inh 2.6, IDE cell inh cf 8.5 and HEK293 tox 3.7.
`CCCCn1c(NC(=S)Nc2ccccc2)nc2ccccc21` gave IDE cell inh 30.6*, IDE cell activ -12.4, NOD2 RIPK2 PPI -4.0, TLR4 MyD88 comp 3.4, TLR9-MyD88 inh 0.7, IDE cell inh cf 12.4 and HEK293 tox 12.0.
For Cc1ccc(SCC(=O)N2CCCC2)cc1 the results were IDE cell inh -3.8, IDE cell activ 5.4, NOD2 RIPK2 PPI -10.0, TLR4 MyD88 comp -0.9 and TLR9-MyD88 inh -4.9.
For O=[N+]([O-])c1ccc(N=Cc2sc3ccccc3c2O)cc1 the results were IDE cell inh 16.9*, IDE cell activ 1.3, NOD2 RIPK2 PPI -8.5, TLR4 MyD88 comp 0.6, TLR9-MyD88 inh 5.2, IDE cell inh cf 13.9 and HEK293 tox 10.9.
COC(=O)c1[nH]nc2c1C(=O)N(C1CCCCC1)C2=O was read as IDE cell inh 2.3, IDE cell activ 1.6, NOD2 RIPK2 PPI -11.1, TLR4 MyD88 comp -11.4 and TLR9-MyD88 inh -2.8.
Screening O=C1/C(=C\c2ccc(O)cc2)SC(=S)N1/N=C/c1ccc(O)cc1 returned IDE cell inh 75.0*, IDE cell activ -159.7, NOD2 RIPK2 PPI 1.8, TLR9-MyD88 inh 7.2, IDE cell inh cf 98.2* and HEK293 tox 10.7.
